According to PubChem BioAssay (NCI):
About 79,000 compounds went through this panel and 15% of them were active in at least one assay; those are over-represented in the sample as a whole. The source made the active and inactive calls. Cut-off read from the data, not from the text of the source: active = growth inhibition above about 70%; inactive = the rest.

Columns and labels:
[1] = NCI Yeast Anticancer Drug Screen. Data for the rad52 strain (AID 147);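 note: 0% = growth of vehicle-treated control cultures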; conditions: S. cerevisiae rad52 mutant growth inhibition, hits give high values
Summary of the method: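 Read-out: growth inhibition versus vehicle-treated controls. Cells were a DNA repair-deficient yeast strain treated with compounds.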

[2] = NCI Yeast Anticancer Drug Screen. Data for the wt1 strain (AID 149);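 note: 0% = growth of vehicle-treated wt1 cultures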; conditions: S. cerevisiae wt1 strain (SPY 50644) growth inhibition, hits give high values
Summary of the method: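 Using yeast strain wt1, compound-induced growth inhibition was determined against vehicle-treated cultures.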

[3] = NCI Yeast Anticancer Drug Screen. Data for the rad50EPP+ strain (AID 151);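 note: 0% = growth of vehicle-treated control cultures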; conditions: S. cerevisiae rad50 mutant strain, hits give high values
Summary of the method: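 Growth inhibition read against vehicle controls in rad50EPP+ yeast, a strain altered in DNA damage repair, after compound exposure.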

[4] = NCI Yeast Anticancer Drug Screen. Data for the rad50 strain (AID 155);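 note: 0% = growth of vehicle-only cultures of the same strain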; conditions: S. cerevisiae rad50 strain growth inhibition, hits give high values
Summary of the method: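 Relative growth inhibition (compound vs vehicle) was measured in yeast with a defined repair-gene alteration.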

[5] = NCI Yeast Anticancer Drug Screen. Data for the mec2-1 strain (AID 157); conditions: S. cerevisiae mec2-1 strain, hits give high values
Summary of the method: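 Yeast mec2-1 mutant treated with compound. Readout: growth inhibition vs vehicle controls.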

[6] = NCI Yeast Anticancer Drug Screen. Data for the rad14 strain (AID 159);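 note: 0% = growth of vehicle-treated control cultures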; conditions: S. cerevisiae rad14 strain growth inhibition, hits give high values
Summary of the method: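 Screen for anticancer potential: a yeast strain altered in DNA damage repair is grown with compound, and reduced growth is quantified against vehicle controls.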

[7] = NCI Yeast Anticancer Drug Screen. Data for the sgs1 mgt1 strain (AID 161);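 note: 0% = growth of cultures given vehicle only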; conditions: S. cerevisiae sgs1 mgt1 strain, hits give high values
Summary of the method: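 Test agents were incubated with a DNA-repair-mutant yeast strain. Growth was then read and compared against vehicle-treated controls.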

[8] = NCI Yeast Anticancer Drug Screen. Data for the CLN2oe strain (AID 163);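 note: 0% = growth of vehicle-only control cultures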; conditions: S. cerevisiae CLN2oe strain, hits give high values
Summary of the method: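 Read-out: yeast growth inhibition, expressed relative to vehicle-only controls. The strain bears an engineered cell-cycle alteration.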

[9] = NCI Yeast Anticancer Drug Screen. Data for the cln2 rad14 strain (AID 165);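 note: 0% = growth equal to vehicle treated cultures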; conditions: S. cerevisiae cln2 rad14 strain, hits give high values
Summary of the method: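 cln2 rad14 yeast strain; compound exposure; growth inhibition read vs vehicle controls.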

[10] = NCI Yeast Anticancer Drug Screen. Data for the bub3 strain (AID 167); conditions: S. cerevisiae bub3 mutant strain, hits give high values
Summary of the method: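 Screening used yeast with an engineered genetic alteration affecting cell cycle control. Compound-exposed cultures were compared with vehicle cultures, and reduced growth was taken as inhibition.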

[11] = NCI Yeast Anticancer Drug Screen. Data for the wt2 strain (AID 169);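 note: 0% = growth of vehicle-treated yeast cultures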; conditions: S. cerevisiae wt2 strain growth inhibition, hits give high values
Summary of the method: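 Read-out: growth inhibition versus vehicle-treated control cultures after compound exposure of the yeast strain.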

[12] = NCI Yeast Anticancer Drug Screen. Data for the mlh1 strain (AID 171);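 note: 0% = growth of vehicle-treated control cultures of the same strain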; conditions: S. cerevisiae mlh1 strain growth inhibition, hits give high values
Summary of the method: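 Read-out: growth inhibition versus vehicle controls. Strain: engineered yeast with a defined DNA repair or cell cycle defect, compound-treated.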

[13] = NCI Yeast Anticancer Drug Screen. Data for the sgs1 strain (AID 173);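 note: 0% = growth of vehicle-only control cultures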; conditions: S. cerevisiae sgs1 mutant, hits give high values
Summary of the method: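 Read-out: yeast growth inhibition relative to vehicle controls, following compound exposure of a strain with a defined DNA repair/cell cycle alteration.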

[14] = NCI Yeast Anticancer Drug Screen. Data for the mlh1 rad18 strain (AID 175); conditions: S. cerevisiae mlh1 rad18 strain growth inhibition, hits give high values
Summary of the method: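 Yeast w/ defined DNA-repair lesions; compound exposure; growth vs vehicle controls → % inhibition.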

[15] = NCI Yeast Anticancer Drug Screen. Data for the rad18 strain (AID 177); conditions: S. cerevisiae rad18 mutant growth inhibition, hits give high values
Summary of the method: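 Readout: growth inhibition vs vehicle controls. Cells: genetically altered yeast strain, DNA repair defect.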

[16] = at 5.0 µM (retest, dose inferred, filed as 0.5)
[17] = at 50.0 µM (retest, dose inferred, filed as 5.0)

Measured: growth inhibition

CN(C)c1ccc(N=Nc2ccccn2)cc1
inactive: [1]; at 1.2 µM -15% | [1]; at 3.7 µM -12% | [1]; at 11.0 µM 15% | [2]; at 1.2 µM -21% | [2]; at 3.7 µM 31% | [2]; at 11.0 µM 29% | [3]; at 1.2 µM -88% | [3]; at 3.7 µM -118% | [3]; at 11.0 µM -85% | [3]; at 33.0 µM 66% | [4]; at 1.2 µM -29% | [4]; at 3.7 µM -18% | [4]; at 11.0 µM 26% | [5]; at 1.2 µM -10% | [5]; at 3.7 µM 20% | [5]; at 11.0 µM 14% | [5]; at 33.0 µM 66% | [6]; at 1.2 µM 12% | [6]; at 3.7 µM 1% | [6]; at 11.0 µM 62% | [7]; [16] -1% | [8]; at 1.2 µM 1% | [8]; at 3.7 µM -17% | [8]; at 11.0 µM 17% | [9]; [16] 41% | [10]; at 1.2 µM -3% | [10]; at 3.7 µM 15% | [10]; [16] 40% | [10]; at 11.0 µM 61% | [11]; at 1.2 µM -27% | [11]; at 3.7 µM -12% | [11]; at 11.0 µM 3% | [12]; at 1.2 µM 33% | [12]; at 3.7 µM 10% | [12]; at 11.0 µM 60% | [13]; at 1.2 µM -6% | [13]; at 3.7 µM 5% | [13]; at 11.0 µM 25% | [15]; at 1.2 µM -16% | [15]; at 3.7 µM -10% | [15]; at 11.0 µM -1%
active: [1]; at 33.0 µM 89% | [1]; at 100.0 µM 94% | [2]; at 33.0 µM 87% | [2]; at 100.0 µM 94% | [3]; at 100.0 µM 85% | [4]; [16] 100% | [4]; at 33.0 µM 94% | [4]; [17] 100% | [4]; at 50.0 µM 81.6% | [4]; at 100.0 µM 96% | [5]; [16] 100% | [5]; [17] 100% | [5]; at 50.0 µM 82.9% | [5]; at 100.0 µM 96% | [6]; at 33.0 µM 95% | [6]; at 100.0 µM 97% | [7]; [17] 98% | [7]; at 50.0 µM 85.6% | [8]; at 33.0 µM 77% | [8]; at 100.0 µM 88% | [9]; [17] 97% | [9]; at 50.0 µM 75.2% | [10]; at 33.0 µM 95% | [10]; [17] 97% | [10]; at 50.0 µM 87.1% | [10]; at 100.0 µM 96% | [11]; at 33.0 µM 86% | [11]; at 100.0 µM 94% | [12]; at 33.0 µM 93% | [12]; at 100.0 µM 96% | [13]; at 33.0 µM 88% | [13]; at 100.0 µM 94% | [14]; [16] 100% | [14]; [17] 100% | [14]; at 50.0 µM 83.2% | [15]; at 33.0 µM 83% | [15]; at 100.0 µM 91%

C/C(=N\NC(=S)NNC(=S)N(C)c1ccccc1)c1ccccn1
inactive: [1]; at 1.2 µM 9% | [1]; at 3.7 µM 40% | [2]; at 1.2 µM -4% | [2]; at 3.7 µM 46% | [3]; at 1.2 µM 11% | [3]; at 3.7 µM 5% | [4]; at 1.2 µM -9% | [4]; at 3.7 µM 37% | [4]; [16] -19% | [5]; at 1.2 µM 18% | [5]; at 3.7 µM 25% | [5]; [16] 10% | [6]; at 1.2 µM -6% | [7]; [16] 0% | [8]; at 1.2 µM 17% | [8]; at 3.7 µM 13% | [9]; [16] 29% | [10]; at 1.2 µM -17% | [10]; at 3.7 µM 21% | [11]; at 1.2 µM 9% | [11]; at 3.7 µM 22%
active: [1]; at 11.0 µM 97% | [1]; at 33.0 µM 98% | [1]; at 100.0 µM 83% | [2]; at 11.0 µM 97% | [2]; at 33.0 µM 98% | [2]; at 100.0 µM 86% | [3]; at 11.0 µM 92% | [3]; at 33.0 µM 98% | [3]; at 100.0 µM 81% | [4]; at 11.0 µM 97% | [4]; at 33.0 µM 97% | [4]; [17] 98% | [4]; at 50.0 µM 87% | [4]; at 100.0 µM 83% | [5]; at 11.0 µM 98% | [5]; at 33.0 µM 99% | [5]; [17] 99% | [5]; at 50.0 µM 90.5% | [5]; at 100.0 µM 82% | [6]; at 3.7 µM 71% | [6]; at 11.0 µM 97% | [6]; at 33.0 µM 98% | [6]; at 100.0 µM 79% | [7]; [17] 98% | [7]; at 50.0 µM 88.5% | [8]; at 11.0 µM 97% | [8]; at 33.0 µM 98% | [8]; at 100.0 µM 79% | [9]; [17] 99% | [9]; at 50.0 µM 86.3% | [10]; [16] 82% | [10]; at 11.0 µM 97% | [10]; at 33.0 µM 97% | [10]; [17] 98% | [10]; at 50.0 µM 87.2% | [10]; at 100.0 µM 83% | [11]; at 11.0 µM 97% | [11]; at 33.0 µM 99% | [11]; at 100.0 µM 90%
